Test results as given in PubChem BioAssay (NCI).
The panel holds about 79,000 compounds, 15% with a hit somewhere; the sample as a whole holds those more often. No stated cut-off is given here; in the data, active means growth inhibition above about 70%; inactive means the rest.

What was measured:
[1] = NCI Yeast Anticancer Drug Screen. Data for the rad50 strain (AID 155);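 further: 0% = growth of vehicle-only cultures of the same strain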; details: S. cerevisiae rad50 strain growth inhibition; at 50.0 µM; stronger effect = higher value
Outline: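 Genetically altered yeast (DNA repair pathway); compound treatment; growth inhibition vs vehicle ctrl.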

[2] = NCI Yeast Anticancer Drug Screen. Data for the mec2-1 strain (AID 157); details: S. cerevisiae mec2-1 strain, at 50.0 µM, stronger effect = higher value
Outline: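 Vehicle-treated cultures served as reference for growth inhibition of compound-exposed mec2-1 yeast.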

[3] = NCI Yeast Anticancer Drug Screen. Data for the sgs1 mgt1 strain (AID 161);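 further: 0% = growth of cultures given vehicle only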; details: S. cerevisiae sgs1 mgt1 strain, at 50.0 µM, stronger effect = higher value
Outline: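 Read-out: growth inhibition vs vehicle controls. Cells: mutant yeast strain deficient in DNA damage repair.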

[4] = NCI Yeast Anticancer Drug Screen. Data for the cln2 rad14 strain (AID 165);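 further: 0% = growth equal to vehicle treated cultures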; details: S. cerevisiae cln2 rad14 strain, at 50.0 µM, stronger effect = higher value
Outline: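 Each compound was tested on cln2 rad14 yeast. Inhibition of growth was calculated against vehicle-exposed controls.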

[5] = NCI Yeast Anticancer Drug Screen. Data for the bub3 strain (AID 167); details: S. cerevisiae bub3 mutant strain, at 50.0 µM, stronger effect = higher value
Outline: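 Yeast carrying a defined mutation is treated with each compound, and growth is compared with that of vehicle-exposed cells to give inhibition.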

[6] = NCI Yeast Anticancer Drug Screen. Data for the mlh1 rad18 strain (AID 175); details: S. cerevisiae mlh1 rad18 strain growth inhibition; at 50.0 µM; stronger effect = higher value
Outline: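 Vehicle-treated cultures served as the reference for growth inhibition in a yeast strain carrying DNA damage repair alterations exposed to each compound.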

Measured: growth inhibition

CC(C)C1OCC(CO)([N+](=O)[O-])CO1 (stereo unspecified)
inactive: [1] -45% | [2] -18.4% | [3] -21.8% | [4] -54.5% | [5] 1.35% | [6] -6.15%

CC1COS(=O)(=O)CS(=O)(=O)O1 (stereo unspecified)
inactive: [1] -61.2% | [2] -17.4% | [3] -15.8% | [4] -57.8% | [5] 6.7% | [6] -16.1%

CC#Cc1c(C#CC)c(OC)c2c(c1OC)C(=O)c1ccccc1C2=O
inactive: [1] -20.9% | [2] -29.3% | [3] -26.2% | [4] 3.3% | [5] -8.2% | [6] -25.1%

NC(=S)NNc1ccccc1
inactive: [1] 0.2% | [2] -5.8% | [3] -0.05% | [4] -6.7% | [5] -2.6% | [6] -5.3%

CNC(=O)OCc1c(COC(=O)NC)c(-c2ccsc2)n2c1CCC2
inactive: [1] 17.5% | [2] 13.6% | [3] 37.1% | [4] -5.6% | [5] -22.4% | [6] 8.25%

Cc1ccc(N=NNc2ccccc2)cc1
inactive: [1] -7.7% | [2] -8.05% | [3] -7.65% | [4] -13.9% | [5] -11.3% | [6] -7.6%

CCC(C(C)=O)C(C)C (stereo unspecified)
inactive: [1] 5.2% | [2] 6.55% | [3] 8.6% | [4] 7.2% | [5] -2% | [6] 13.3%

Fc1ccc(N2CSC(=S)N(c3ccc(F)cc3F)C2)c(F)c1
inactive: [1] 8.95% | [2] -5.7% | [3] 31.5% | [4] 6.8% | [5] 28.9% | [6] 18.8%

COCCCC(O)CNC(C)C (stereo unspecified)
inactive: [1] -11.2% | [2] 7.1% | [3] -16.4% | [4] -18.2% | [5] 0.95% | [6] -5.95%

CCC1CCN=C(NS(=O)(=O)c2cc(C)c(Cl)cc2S)N1 (stereo unspecified)
inactive: [1] -29.8% | [2] -5.25% | [3] -25.2% | [4] -18.1% | [5] 4.9% | [6] -33%

Cc1ccc(NC(=O)Oc2cc(C)c(Cl)cc2C(C)C)cc1
inactive: [1] -3.9% | [2] 54.2% | [3] 43% | [4] -28.2% | [5] 51.4% | [6] 65%

Cc1cccc(Cl)c1NC(=O)c1cccc(C(=O)Nc2c(C)cccc2Cl)c1
inactive: [1] 9.3% | [2] 4.45% | [3] 15.4% | [4] -30.3% | [5] -2.5% | [6] 27.6%

O=C1CN(/N=C/c2ccc(-c3ccc(F)cc3)o2)C(=O)N1
inactive: [1] 10.4% | [2] -0.15% | [3] -20.9% | [4] -26.6% | [5] 5.05% | [6] -3.45%

COCOc1ccc(-c2ccc(O)cc2)cc1
inactive: [1] 10.8% | [2] 9.95% | [3] 0% | [4] -47.2% | [5] 18.9% | [6] 5.15%

COC(=O)c1csnn1
inactive: [1] 1.2% | [2] 10.8% | [3] 12.7% | [4] 8.5% | [5] 4.3% | [6] 10.2%

CN=C1c2ccccc2C(=O)c2c1c(O)n(C)c2O
inactive: [1] 3.05% | [2] -8.45% | [3] 0.9% | [4] 1.4% | [5] -2.75% | [6] -1%

COC1=C(c2ccccc2)P(=O)(Cc2ccccc2)C(C)C1 (stereo unspecified)
inactive: [1] -6.95% | [2] 12.2% | [3] 24.6% | [4] -9.1% | [5] 48.3% | [6] 1.9%

Cc1cc(Cl)ccc1NC(=O)CCCC(=O)C1CCC/C1=N\NC(=O)CC#N (stereo unspecified)
inactive: [1] -33.2% | [2] 9.7% | [3] -7.25% | [4] 8.95% | [5] 5.7% | [6] -12.3%

C[Si](C)(C)CSC#N
inactive: [1] -16.6% | [2] 6.45% | [3] 12.5% | [4] 4.65% | [5] 2.75% | [6] 11.5%

COC(=O)CCNC(=O)c1ccccc1
inactive: [1] 3.5% | [2] -1.6% | [3] -4.75% | [4] -5.75% | [5] 1.2% | [6] -3.25%

CC(C)OP(=O)(OC(C)C)C([CH2][Sn]([CH3])([CH3])[Cl])P(=O)(OC(C)C)OC(C)C
inactive: [1] 5.75% | [2] -0.8% | [3] 0.45% | [4] 0.25% | [5] -2.1% | [6] -1.45%
